Experimental findings from PubChem BioAssay (NCATS) are described below.

What all share (experiment): qHTS profiling for inhibitors of Plasmodium falciparum proliferation (AID 504749); further: nearly all actives have a fitted effect of over 60% in size
Common to all, as to settings: P. falciparum in erythrocytes, SYBR Green DNA, 72 h; series mostly up to 28.7 µM
For orientation: Quantitative high-throughput screening tests each substance at several concentrations.

In assay [1] the test system is CP237. The procedure, abridged: (§1)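 Three-day growth assay of blood-stage parasites in erythrocytes (0.3% parasitemia, 2.5% hematocrit) at 37 C, 5% CO2, quantified by SYBR Green DNA staining after overnight detergent lysis.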
For assay [2], the system named is CP238. Summed up: as §1
The subject of assay [3] is CP247. The procedure, abridged:
as §1

The subject of assay [4] is CP250. Summed up:
as §1

Assay [5] concerns CP252. Summed up: as §1
Assay [6] concerns CP256. The procedure, abridged: as §1
The test system of assay [7] is CP260. Summed up: as §1
Assay [8] deals with CP262. Summed up:
as §1

Assay [9] relates to CP265. The procedure, abridged: as §1
The subject of assay [10] is CP266. Summed up: as §1
In assay [11] the test system is CP268. Summed up: as §1
Assay [12] relates to CP269. The procedure, abridged: as §1
Assay [13] concerns CP286. Summed up: as §1
In assay [14] the test system is CP297. The procedure, abridged: as §1
Assay [15] concerns CP305. The procedure, abridged: as §1
Assay [16] relates to CP315. Summed up:
as §1

Assay [17] relates to CP325. Summed up:
as §1

In assay [18] the test system is CP329. Summed up: as §1
Assay [19] deals with CP335. Summed up: as §1
In assay [20] the test system is CP291. Summed up:
as §1

Structures are written as SMILES. Results filed as inconclusive are left out. Active and inactive are the calls of the source. The call rests on the fitted dose curve; in most records, active means well fitted inhibition curve with a large enough effect; inconclusive means small, poorly fitted or top-dose-only effect; inactive means flat fitted curve, though single readings scatter.
Potency means the concentration at half of the fitted maximal effect.

For the compound `CCCCCCCCCCCCCCCCCCCCCCO`, the Potency result in [1], in [2], in assay [3], in assay [4], in assay [5] and in assay [6] was “inactive” each time. The Potency result in [7], in [8], in assay [9], in assay [10], in assay [11] and in assay [12] was “inactive” in each case. Also, the Potency entry in assay [13], in [14], in assay [15], in assay [16], in assay [17] and in assay [18] was “inactive” in each case. In addition, in assay [19], the Potency result was “inactive”.

As for `C=CCc1cc(OC)c(O)c(C(=O)NCCO)c1`, the Potency result in [1], in assay [2], in assay [3], in assay [4], in assay [5] and in [6] was “inactive” throughout. Also, the Potency result in assay [7], in assay [8], in assay [9], in assay [10], in assay [11] and in [12] was “inactive” throughout. Moreover, the Potency entry in assay [13], in assay [14], in [15], in assay [16], in [17] and in assay [18] was “inactive” in each case. The Potency entry in assay [19] was “inactive”.

For `COc1cc(OC)c(C(=O)CCCN2CCCC2)c(OC)c1`, the Potency entry in assay [1], in assay [2], in assay [3], in assay [4], in [5] and in assay [6] was “inactive” each time. In addition, the Potency result in [7], in assay [8], in [9], in assay [10], in assay [11] and in [12] was “inactive” each time. For the same compound, the Potency result in [13], in [20], in assay [14], in assay [15], in assay [16] and in assay [17] was “inactive” each time. Also, the Potency entry in assay [18] and in assay [19] was “inactive” throughout.

As to `Oc1ccc(OCc2ccccc2)cc1`, the Potency entry in assay [1], in assay [2], in assay [3], in [4], in [5] and in [6] was “inactive” in each case. Moreover, the Potency result in assay [7], in assay [9], in assay [10], in assay [11], in [12] and in assay [13] was “inactive” in each case. Also, the Potency entry in assay [20], in assay [14], in [16], in assay [17], in assay [18] and in assay [19] was “inactive” throughout.

With `O=C1CCc2ccc(OCCCCN3CCN(c4cccc(Cl)c4Cl)CC3)cc2N1`, the Potency in assay [1] is 14.1 µM (active); in [7], 11.2 µM (active). Also, the Potency entry in assay [6], in assay [8], in assay [9], in assay [10], in assay [11] and in assay [12] was “inactive” in each case. The Potency result in assay [20], in assay [14], in assay [15], in assay [16], in assay [17] and in assay [18] was “inactive” throughout.

In the case of `CCc1nc(N)nc(N)c1-c1ccc(Cl)cc1`, the Potency result in assay [2], in [4], in [6], in [7], in assay [8] and in assay [9] was “inactive” throughout. Moreover, the Potency entry in [10], in [11], in assay [12], in assay [13], in assay [20] and in [15] was “inactive” in each case. For the same compound, the Potency result in [16] and in [17] was “inactive” each time.

Consider `CC(C)c1ccc2oc3nc(N)c(C(=O)O)cc3c(=O)c2c1`, for which the Potency result in assay [1], in assay [2], in [6], in [8], in assay [9] and in [11] was “inactive” in each case. Further, the Potency result in [12], in assay [13], in assay [20], in [14], in assay [15] and in assay [16] was “inactive” in each case. The Potency result in assay [17], in [18] and in assay [19] was “inactive” in each case. Also, the Potency in assay [3] was 5.62 µM (active).

Turning to `CCN(CC)CCOc1ccc(Cc2ccccc2)cc1`, the Potency entry in assay [1], in [2], in assay [4], in [5], in assay [6] and in assay [8] was “inactive” in each case. Besides, the Potency entry in assay [9], in assay [10], in assay [11], in assay [12], in assay [13] and in [20] was “inactive” throughout. For the same compound, the Potency result in assay [14], in [15], in [16], in assay [17], in [18] and in [19] was “inactive” throughout.

`Cc1cc(=O)oc2cc(O)ccc12`: the Potency result in assay [1], in assay [10], in [11], in assay [12], in [20] and in assay [15] was “inactive” throughout. For the same compound, the Potency entry in [16], in assay [17] and in [18] was “inactive” each time.

On to `CC1=C(C)C(=O)C(C(CCCCCC(=O)O)c2ccccc2)=C(C)C1=O` (configuration not stated), for which the Potency entry in assay [1], in assay [2], in [6], in assay [7], in assay [8] and in assay [9] was “inactive” throughout. The Potency result in assay [10], in [11], in assay [12], in assay [13], in assay [20] and in assay [15] was “inactive” throughout. Also, the Potency entry in [17], in assay [18] and in assay [19] was “inactive” each time. The Potency in [3] was 3.98 µM (active).

Regarding `CCCCC(CC)COC(=O)C(C#N)=C(c1ccccc1)c1ccccc1` (configuration not stated), the Potency entry in assay [2], in assay [5], in assay [8], in [11], in assay [12] and in assay [15] was “inactive” in each case. Also, the Potency result in assay [16], in assay [17] and in assay [18] was “inactive” in each case. Moreover, the Potency in [6] is 8.91 µM (active).

Take `c1ccc2[nH]c(-c3cscn3)nc2c1`: the Potency result in assay [1], in assay [2], in assay [5], in assay [6], in assay [7] and in assay [8] was “inactive” each time. Besides, the Potency result in assay [9], in [10], in assay [11], in assay [12], in assay [13] and in assay [20] was “inactive” throughout. For the same compound, the Potency entry in [15], in [16], in assay [17], in assay [18] and in [19] was “inactive” each time.

For `Cc1nc(Nc2ncc(C(=O)Nc3c(C)cccc3Cl)s2)cc(N2CCN(CCO)CC2)n1`, the Potency entry in assay [2], in assay [6], in assay [7], in assay [8], in [9] and in [11] was “inactive” throughout. Also, the Potency entry in [20], in assay [15], in [16], in [17], in assay [18] and in [19] was “inactive” throughout.
